# Measurements published in PMC7862700, “An all-to-all approach to the identification of sequence-specific readers for epigenetic DNA modifications on cytosine”.
# Assays:
# Experiment in all cases: DAPPL (digital affinity profiling via proximity ligation, sequencing); 10 mM Tris-HCl pH 7.5, 50 mM NaCl, 1 mM DTT, 4% glycerol, room temperature, 30 min; GST-TFs on glutathione beads, 16-mer random dsDNA library, 0.1% formaldehyde crosslink after washing; high values mean tight binding
# [1] = molecular target: T1, FLI1 (Homo sapiens, UniProt Q01543 1-452); conditions: protein: recombinant; tags: N-terminal GST; dsDNA, one strand shown
# T1 sequence: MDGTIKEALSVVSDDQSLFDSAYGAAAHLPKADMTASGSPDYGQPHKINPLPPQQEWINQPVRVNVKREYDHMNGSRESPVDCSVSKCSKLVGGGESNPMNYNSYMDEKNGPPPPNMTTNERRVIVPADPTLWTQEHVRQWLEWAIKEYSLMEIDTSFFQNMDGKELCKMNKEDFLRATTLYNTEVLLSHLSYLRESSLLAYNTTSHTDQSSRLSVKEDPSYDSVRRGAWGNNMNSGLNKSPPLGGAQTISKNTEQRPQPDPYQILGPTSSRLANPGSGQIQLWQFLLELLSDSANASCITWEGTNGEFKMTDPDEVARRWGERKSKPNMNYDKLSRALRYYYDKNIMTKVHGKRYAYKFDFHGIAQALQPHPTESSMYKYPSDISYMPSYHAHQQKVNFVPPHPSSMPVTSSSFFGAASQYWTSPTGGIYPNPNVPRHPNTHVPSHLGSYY
# Method in brief: (§1)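 Pools of DNA-barcoded human transcription factors, expressed in yeast as GST fusions on glutathione beads and combined with a tag-only sample, were incubated with 200 nmole of a 16-mer random double-stranded DNA library. Incubation took 30 min at room temperature in Tris/NaCl/DTT/glycerol buffer and was followed by washing, 0.1% formaldehyde crosslinking, proximity ligation (BsaI/T4 ligase, 1 h, 37 °C), PCR amplification and sequencing on an Illumina NextSeq500. Binding signal is the ratio of a hexamer's read frequency for a factor to its frequency for the tag-only sample.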
# [2] = molecular target: T2, ELK1 (Homo sapiens, UniProt P19419 1-428); conditions: protein: recombinant; tags: N-terminal GST; dsDNA, one strand shown
# T2 sequence: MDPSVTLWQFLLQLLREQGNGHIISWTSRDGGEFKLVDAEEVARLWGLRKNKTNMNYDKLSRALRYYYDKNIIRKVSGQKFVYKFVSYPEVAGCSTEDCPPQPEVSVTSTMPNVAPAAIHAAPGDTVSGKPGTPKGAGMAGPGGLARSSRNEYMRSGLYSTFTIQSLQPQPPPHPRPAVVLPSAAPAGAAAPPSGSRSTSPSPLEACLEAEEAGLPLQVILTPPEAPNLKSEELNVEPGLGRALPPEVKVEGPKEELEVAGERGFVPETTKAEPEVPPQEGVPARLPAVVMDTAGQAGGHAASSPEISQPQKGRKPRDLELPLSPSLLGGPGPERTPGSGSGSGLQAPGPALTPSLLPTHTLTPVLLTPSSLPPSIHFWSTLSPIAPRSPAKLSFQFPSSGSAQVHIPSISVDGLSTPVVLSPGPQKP
# Method in brief: as §1
# [3] = molecular target: T3, GABPA (Homo sapiens, UniProt Q06546 1-454); conditions: protein: recombinant; tags: N-terminal GST; dsDNA, one strand shown
# T3 sequence: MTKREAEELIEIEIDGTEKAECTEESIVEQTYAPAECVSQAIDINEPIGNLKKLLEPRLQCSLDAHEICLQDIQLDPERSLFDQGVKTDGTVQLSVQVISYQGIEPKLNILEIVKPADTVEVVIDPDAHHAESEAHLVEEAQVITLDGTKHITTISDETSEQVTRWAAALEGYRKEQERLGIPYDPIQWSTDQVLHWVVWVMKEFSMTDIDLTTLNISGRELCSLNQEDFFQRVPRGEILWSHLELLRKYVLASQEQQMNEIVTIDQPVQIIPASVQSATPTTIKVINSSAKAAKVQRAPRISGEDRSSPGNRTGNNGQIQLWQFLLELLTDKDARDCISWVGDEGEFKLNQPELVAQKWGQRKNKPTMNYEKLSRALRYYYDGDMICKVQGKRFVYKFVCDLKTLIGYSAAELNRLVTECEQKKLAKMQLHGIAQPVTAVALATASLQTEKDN
# Method in brief: as §1
# [4] = molecular target: T4, ERG (Homo sapiens, UniProt P11308 1-479); conditions: protein: recombinant; tags: N-terminal GST; dsDNA, one strand shown
# T4 sequence: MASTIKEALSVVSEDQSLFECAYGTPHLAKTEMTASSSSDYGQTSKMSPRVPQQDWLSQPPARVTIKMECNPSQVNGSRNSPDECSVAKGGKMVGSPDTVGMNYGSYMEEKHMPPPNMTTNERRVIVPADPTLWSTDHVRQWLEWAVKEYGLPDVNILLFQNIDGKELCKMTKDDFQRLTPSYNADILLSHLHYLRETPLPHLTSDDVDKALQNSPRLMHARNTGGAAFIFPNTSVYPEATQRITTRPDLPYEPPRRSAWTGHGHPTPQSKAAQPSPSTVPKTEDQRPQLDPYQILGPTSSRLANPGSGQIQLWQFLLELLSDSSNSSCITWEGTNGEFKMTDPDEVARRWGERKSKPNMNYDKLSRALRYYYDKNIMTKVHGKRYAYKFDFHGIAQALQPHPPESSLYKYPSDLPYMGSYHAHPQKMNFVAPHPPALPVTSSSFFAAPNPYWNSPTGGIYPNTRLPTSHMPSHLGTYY
# Method in brief: as §1
# [5] = molecular target: ELF1 (Homo sapiens, UniProt P32519 1-619); conditions: protein: recombinant; tags: N-terminal GST; dsDNA, one strand shown
# Method in brief: as §1
# [6] = molecular target: T5, EHF (Homo sapiens, UniProt Q9NZC4 1-300); conditions: protein: recombinant; tags: N-terminal GST; dsDNA, one strand shown
# T5 sequence: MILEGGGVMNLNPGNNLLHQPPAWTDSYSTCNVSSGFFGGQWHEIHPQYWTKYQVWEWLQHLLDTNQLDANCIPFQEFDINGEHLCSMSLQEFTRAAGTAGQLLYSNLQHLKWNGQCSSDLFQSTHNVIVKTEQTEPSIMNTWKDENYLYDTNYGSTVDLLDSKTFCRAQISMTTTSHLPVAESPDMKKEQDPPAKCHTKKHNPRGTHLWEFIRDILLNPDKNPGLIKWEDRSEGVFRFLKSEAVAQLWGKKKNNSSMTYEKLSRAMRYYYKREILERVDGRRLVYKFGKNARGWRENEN
# Method in brief: as §1
# [7] = molecular target: SPI1 (Homo sapiens, UniProt P17947 1-270); conditions: protein: recombinant; tags: N-terminal GST; dsDNA, one strand shown
# Method in brief: as §1
# [8] = molecular target: SPIB (Homo sapiens, UniProt Q01892 1-262); conditions: protein: recombinant; tags: N-terminal GST; dsDNA, one strand shown
# Method in brief: as §1
# [9] = molecular target: T6, ELK3 (Homo sapiens, UniProt P41970 1-407); conditions: protein: recombinant; tags: N-terminal GST; dsDNA, one strand shown
# T6 sequence: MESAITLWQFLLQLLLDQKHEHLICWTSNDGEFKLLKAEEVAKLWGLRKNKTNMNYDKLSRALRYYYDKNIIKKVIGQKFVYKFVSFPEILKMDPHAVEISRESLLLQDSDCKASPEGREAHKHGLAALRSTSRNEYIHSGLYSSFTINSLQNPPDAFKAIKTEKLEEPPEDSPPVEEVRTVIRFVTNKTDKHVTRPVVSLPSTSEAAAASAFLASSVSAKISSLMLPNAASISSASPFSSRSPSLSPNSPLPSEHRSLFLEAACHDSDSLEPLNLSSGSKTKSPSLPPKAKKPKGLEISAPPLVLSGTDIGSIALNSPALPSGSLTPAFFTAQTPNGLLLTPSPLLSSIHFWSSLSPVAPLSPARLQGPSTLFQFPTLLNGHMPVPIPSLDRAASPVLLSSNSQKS
# Method in brief: as §1
# [10] = molecular target: T7, FEV (Homo sapiens, UniProt Q99581 1-238); conditions: protein: recombinant; tags: N-terminal GST; dsDNA, one strand shown
# T7 sequence: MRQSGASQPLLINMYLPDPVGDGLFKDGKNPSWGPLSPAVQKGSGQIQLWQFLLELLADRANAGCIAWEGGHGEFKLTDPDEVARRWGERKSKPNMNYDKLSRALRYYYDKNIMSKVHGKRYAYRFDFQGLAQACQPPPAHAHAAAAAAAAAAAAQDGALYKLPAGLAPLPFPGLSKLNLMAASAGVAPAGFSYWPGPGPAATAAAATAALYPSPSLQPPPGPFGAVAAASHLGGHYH
# Method in brief: as §1
# [11] = molecular target: ETV5 (Homo sapiens, UniProt P41161 1-510); conditions: protein: recombinant; tags: N-terminal GST; dsDNA, one strand shown
# Method in brief: as §1
# [12] = molecular target: HSF1 (Homo sapiens, UniProt Q00613 1-529); conditions: protein: recombinant; tags: N-terminal GST; chain copies: 3; dsDNA, one strand shown
# Method in brief: as §1
# [13] = molecular target: T8, SPIC (Homo sapiens, UniProt Q8N5J4 1-248); conditions: protein: recombinant; tags: N-terminal GST; dsDNA, one strand shown
# T8 sequence: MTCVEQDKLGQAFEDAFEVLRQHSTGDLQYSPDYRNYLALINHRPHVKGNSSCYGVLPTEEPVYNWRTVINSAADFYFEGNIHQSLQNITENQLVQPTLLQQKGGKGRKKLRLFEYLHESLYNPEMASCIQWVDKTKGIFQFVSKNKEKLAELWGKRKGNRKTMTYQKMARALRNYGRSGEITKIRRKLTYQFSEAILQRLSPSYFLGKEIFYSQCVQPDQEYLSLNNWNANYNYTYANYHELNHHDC
# Method in brief: as §1
# [14] = molecular target: ELF4 (Homo sapiens, UniProt Q99607 1-663); conditions: protein: recombinant; tags: N-terminal GST; dsDNA, one strand shown
# Method in brief: as §1
# [15] = molecular target: T9, ELK4 (Homo sapiens, UniProt P28324-2 1-405); conditions: protein: recombinant; tags: N-terminal GST; dsDNA, one strand shown
# T9 sequence: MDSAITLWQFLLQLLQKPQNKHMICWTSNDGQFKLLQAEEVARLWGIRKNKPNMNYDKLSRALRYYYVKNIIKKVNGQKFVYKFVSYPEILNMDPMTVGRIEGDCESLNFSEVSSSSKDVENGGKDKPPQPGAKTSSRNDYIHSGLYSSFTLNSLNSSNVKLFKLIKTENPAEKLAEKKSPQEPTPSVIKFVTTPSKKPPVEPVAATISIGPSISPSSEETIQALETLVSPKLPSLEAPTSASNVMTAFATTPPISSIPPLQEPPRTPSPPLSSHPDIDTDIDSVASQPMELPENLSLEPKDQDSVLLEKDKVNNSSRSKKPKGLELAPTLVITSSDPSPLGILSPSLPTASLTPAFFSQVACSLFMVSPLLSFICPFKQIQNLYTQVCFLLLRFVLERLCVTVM
# Method in brief: as §1
# [16] = molecular target: T10, ETV2 (Homo sapiens, UniProt O00321 1-342); conditions: protein: recombinant; tags: N-terminal GST; dsDNA, one strand shown
# T10 sequence: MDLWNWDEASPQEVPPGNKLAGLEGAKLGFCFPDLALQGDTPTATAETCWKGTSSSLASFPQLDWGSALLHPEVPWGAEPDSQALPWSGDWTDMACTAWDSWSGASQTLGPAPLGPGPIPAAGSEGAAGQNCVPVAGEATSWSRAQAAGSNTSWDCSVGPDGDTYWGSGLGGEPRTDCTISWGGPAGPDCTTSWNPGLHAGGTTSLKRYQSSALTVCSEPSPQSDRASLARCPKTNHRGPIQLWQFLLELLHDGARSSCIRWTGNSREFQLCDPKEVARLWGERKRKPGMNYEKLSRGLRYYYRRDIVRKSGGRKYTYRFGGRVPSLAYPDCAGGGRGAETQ
# Method in brief: as §1
# [17] = molecular target: T11, ELF3 (Homo sapiens, UniProt P78545 1-371); conditions: protein: recombinant; tags: N-terminal GST; dsDNA, one strand shown
# T11 sequence: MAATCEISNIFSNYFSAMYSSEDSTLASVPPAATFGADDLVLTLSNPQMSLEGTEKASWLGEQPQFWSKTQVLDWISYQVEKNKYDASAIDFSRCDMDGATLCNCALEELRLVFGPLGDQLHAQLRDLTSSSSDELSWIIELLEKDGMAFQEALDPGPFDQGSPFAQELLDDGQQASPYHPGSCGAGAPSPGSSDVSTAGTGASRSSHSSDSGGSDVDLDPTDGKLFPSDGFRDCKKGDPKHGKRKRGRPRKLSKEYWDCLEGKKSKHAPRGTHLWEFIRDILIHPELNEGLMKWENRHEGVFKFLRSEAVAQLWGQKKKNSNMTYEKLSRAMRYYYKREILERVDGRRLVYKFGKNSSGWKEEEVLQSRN
# Method in brief: as §1
# [18] = molecular target: CRX (Homo sapiens, UniProt O43186 1-299); conditions: protein: recombinant; tags: N-terminal GST; dsDNA, one strand shown
# Method in brief: as §1
# [19] = molecular target: ETV1 (Homo sapiens, UniProt P50549 1-477); conditions: protein: recombinant; tags: N-terminal GST; dsDNA, one strand shown
# Method in brief: as §1
# CRX, sequence (O43186 whole entry): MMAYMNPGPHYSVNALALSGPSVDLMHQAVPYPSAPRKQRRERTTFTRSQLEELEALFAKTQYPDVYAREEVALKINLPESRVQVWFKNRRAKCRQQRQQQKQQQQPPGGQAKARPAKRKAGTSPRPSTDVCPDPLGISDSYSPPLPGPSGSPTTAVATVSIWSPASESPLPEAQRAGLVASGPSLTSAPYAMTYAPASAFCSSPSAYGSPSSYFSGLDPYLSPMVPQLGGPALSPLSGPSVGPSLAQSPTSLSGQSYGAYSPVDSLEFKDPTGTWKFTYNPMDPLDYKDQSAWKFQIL
# HSF1, sequence (Q00613 whole entry): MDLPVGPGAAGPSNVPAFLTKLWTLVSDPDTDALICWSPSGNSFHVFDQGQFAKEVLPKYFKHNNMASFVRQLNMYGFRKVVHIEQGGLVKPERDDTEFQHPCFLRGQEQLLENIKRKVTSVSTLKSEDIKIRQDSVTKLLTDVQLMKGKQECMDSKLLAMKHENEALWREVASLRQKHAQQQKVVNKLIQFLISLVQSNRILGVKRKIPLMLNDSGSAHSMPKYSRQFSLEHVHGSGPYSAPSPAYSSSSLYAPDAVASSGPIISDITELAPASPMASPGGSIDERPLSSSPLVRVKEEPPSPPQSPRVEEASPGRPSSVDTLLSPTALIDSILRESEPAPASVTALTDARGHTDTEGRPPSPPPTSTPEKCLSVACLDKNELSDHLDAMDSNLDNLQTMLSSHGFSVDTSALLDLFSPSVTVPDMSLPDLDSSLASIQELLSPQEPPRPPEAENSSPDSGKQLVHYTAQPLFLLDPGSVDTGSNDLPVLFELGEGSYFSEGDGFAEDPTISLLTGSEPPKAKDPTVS
# ELF4, sequence (Q99607 whole entry): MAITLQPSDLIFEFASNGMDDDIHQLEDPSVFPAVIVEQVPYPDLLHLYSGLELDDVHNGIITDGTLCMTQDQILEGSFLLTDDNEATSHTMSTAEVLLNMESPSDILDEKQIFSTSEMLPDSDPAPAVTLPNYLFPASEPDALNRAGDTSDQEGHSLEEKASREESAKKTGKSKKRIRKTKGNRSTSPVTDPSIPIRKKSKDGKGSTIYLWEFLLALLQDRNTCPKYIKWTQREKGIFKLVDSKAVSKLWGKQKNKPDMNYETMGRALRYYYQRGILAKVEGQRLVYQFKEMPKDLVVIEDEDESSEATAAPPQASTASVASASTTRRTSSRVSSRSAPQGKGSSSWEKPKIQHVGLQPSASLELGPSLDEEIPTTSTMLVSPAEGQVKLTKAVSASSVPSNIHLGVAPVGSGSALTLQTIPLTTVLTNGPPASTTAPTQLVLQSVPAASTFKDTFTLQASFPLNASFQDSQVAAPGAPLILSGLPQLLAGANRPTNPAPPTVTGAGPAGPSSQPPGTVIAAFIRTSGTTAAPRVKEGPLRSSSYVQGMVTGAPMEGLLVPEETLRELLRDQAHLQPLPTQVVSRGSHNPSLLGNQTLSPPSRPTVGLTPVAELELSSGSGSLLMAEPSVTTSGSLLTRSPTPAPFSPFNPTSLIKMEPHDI
# ETV5, sequence (P41161 whole entry): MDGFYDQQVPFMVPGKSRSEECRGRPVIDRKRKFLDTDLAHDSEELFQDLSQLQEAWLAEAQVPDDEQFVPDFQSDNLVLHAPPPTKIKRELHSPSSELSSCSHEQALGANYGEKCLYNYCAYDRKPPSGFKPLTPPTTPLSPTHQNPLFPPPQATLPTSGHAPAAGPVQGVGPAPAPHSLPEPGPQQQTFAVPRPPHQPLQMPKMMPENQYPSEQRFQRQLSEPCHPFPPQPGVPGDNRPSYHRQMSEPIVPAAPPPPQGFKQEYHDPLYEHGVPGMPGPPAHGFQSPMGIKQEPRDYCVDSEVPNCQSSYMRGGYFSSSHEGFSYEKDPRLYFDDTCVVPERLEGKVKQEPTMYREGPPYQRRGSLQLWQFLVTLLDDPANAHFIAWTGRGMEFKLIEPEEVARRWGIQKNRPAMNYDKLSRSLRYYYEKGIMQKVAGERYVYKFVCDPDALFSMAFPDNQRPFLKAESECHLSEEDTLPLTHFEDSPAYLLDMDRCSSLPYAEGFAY
# ELF1, sequence (P32519 whole entry): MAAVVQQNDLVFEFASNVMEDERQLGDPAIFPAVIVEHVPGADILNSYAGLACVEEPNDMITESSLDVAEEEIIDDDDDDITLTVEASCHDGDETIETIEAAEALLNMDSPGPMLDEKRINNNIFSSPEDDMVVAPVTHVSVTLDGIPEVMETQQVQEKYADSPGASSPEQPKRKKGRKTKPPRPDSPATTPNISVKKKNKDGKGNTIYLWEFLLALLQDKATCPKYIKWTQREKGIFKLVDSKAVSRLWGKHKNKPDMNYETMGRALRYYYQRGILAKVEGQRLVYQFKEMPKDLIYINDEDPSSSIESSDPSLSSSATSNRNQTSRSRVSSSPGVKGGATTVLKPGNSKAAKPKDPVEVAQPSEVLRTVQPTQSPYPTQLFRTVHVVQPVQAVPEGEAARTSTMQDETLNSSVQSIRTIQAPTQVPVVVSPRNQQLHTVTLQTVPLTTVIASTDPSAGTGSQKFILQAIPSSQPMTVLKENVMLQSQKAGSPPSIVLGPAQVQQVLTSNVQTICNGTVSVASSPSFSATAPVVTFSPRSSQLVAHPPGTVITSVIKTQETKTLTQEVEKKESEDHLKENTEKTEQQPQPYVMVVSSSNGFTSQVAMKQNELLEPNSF
# ETV1, sequence (P50549 whole entry): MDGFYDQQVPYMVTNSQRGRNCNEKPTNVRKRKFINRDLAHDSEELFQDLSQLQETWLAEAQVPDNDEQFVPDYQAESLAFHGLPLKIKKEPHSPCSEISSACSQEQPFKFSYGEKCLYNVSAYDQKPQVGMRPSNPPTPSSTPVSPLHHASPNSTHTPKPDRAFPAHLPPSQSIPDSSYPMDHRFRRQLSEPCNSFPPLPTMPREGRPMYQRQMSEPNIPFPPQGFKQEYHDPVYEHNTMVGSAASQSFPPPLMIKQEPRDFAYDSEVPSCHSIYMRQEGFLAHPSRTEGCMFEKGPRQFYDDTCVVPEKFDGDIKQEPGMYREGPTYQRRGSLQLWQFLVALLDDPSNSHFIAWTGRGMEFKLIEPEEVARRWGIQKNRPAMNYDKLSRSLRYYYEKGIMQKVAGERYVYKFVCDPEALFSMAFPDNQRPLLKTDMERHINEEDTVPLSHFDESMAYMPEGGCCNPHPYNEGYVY
# SPIB, sequence (Q01892 whole entry): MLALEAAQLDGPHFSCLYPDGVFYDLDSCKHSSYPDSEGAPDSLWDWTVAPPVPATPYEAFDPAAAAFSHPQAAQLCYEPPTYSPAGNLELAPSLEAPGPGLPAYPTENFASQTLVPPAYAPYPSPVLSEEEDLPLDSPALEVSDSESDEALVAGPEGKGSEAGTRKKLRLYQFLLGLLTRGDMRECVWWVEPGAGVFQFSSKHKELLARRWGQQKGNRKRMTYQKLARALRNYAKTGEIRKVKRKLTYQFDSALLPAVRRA
sequence,measurement,setting,value
GCTCAG,binding signal,[1],"1.16 fold enrichment (6-mer frequency, TF over GST control)"
same,binding signal,[2],"1.17 fold enrichment (6-mer frequency, TF over GST control)"
same,binding signal,[3],"1.24 fold enrichment (6-mer frequency, TF over GST control)"
same,binding signal,[4],"1.18 fold enrichment (6-mer frequency, TF over GST control)"
same,binding signal,[5],"1.21 fold enrichment (6-mer frequency, TF over GST control)"
same,binding signal,[6],"1.11 fold enrichment (6-mer frequency, TF over GST control)"
same,binding signal,[7],"1.07 fold enrichment (6-mer frequency, TF over GST control)"
same,binding signal,[8],"1.12 fold enrichment (6-mer frequency, TF over GST control)"
same,binding signal,[9],"1.11 fold enrichment (6-mer frequency, TF over GST control)"
same,binding signal,[10],"1.11 fold enrichment (6-mer frequency, TF over GST control)"
same,binding signal,[11],"1.17 fold enrichment (6-mer frequency, TF over GST control)"
same,binding signal,[12],"1.13 fold enrichment (6-mer frequency, TF over GST control)"
same,binding signal,[13],"1.23 fold enrichment (6-mer frequency, TF over GST control)"
same,binding signal,[14],"1.19 fold enrichment (6-mer frequency, TF over GST control)"
same,binding signal,[15],"1.22 fold enrichment (6-mer frequency, TF over GST control)"
same,binding signal,[16],"1.18 fold enrichment (6-mer frequency, TF over GST control)"
same,binding signal,[17],"1.03 fold enrichment (6-mer frequency, TF over GST control)"
same,binding signal,[18],"1.41 fold enrichment (6-mer frequency, TF over GST control)"
same,binding signal,[19],"1.13 fold enrichment (6-mer frequency, TF over GST control)"
